Experimental data from PubChem BioAssay.
The source made the active and inactive calls.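 The calls were made as follows: active = normalized viability below 100% at a tested concentration; inactive = the rest.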 *1 amine or outer side, *2 acyl side, *3 side chain or, on linkers, in order; H or OH if unused. Where a SMILES comes first, the peptide text is derived from it. Bridges are numbered along the chain shown (N, C = ends). Roman numbers before positions name the chains, in order. [ ]: non-standard residue; d: D form. Hexamethylenediamine = C(CCCN[*:2])CCN[*:1]; Dip = N[C@H](C(=O)O)C(c1ccccc1)c1ccccc1; Chg = N[C@H](C(=O)O)C1CCCCC1; NMeA = CN[C@@H](C)C(=O)O

Assay: ovarian cancer cell viability with rucaparib, profiling panel, oncology-focused library, rucaparib conditional (AID 1508598)
Settings: patient-derived ovarian cancer cells, CellTiter-Glo viability, 144 h, hits give low values
[1] = at 0.000305 µM, OCI-C5x cells, with rucaparib 10 µM, 100% = cells with rucaparib alone
[2] = at 0.000305 µM, OCI-C5x cells, without rucaparib
[3] = at 0.000305 µM, OCI-P5x cells, with rucaparib 20 µM, 100% = cells with rucaparib alone
[4] = at 0.000305 µM, OCI-P5x cells, without rucaparib
[5] = at 0.00122 µM, OCI-C5x cells, with rucaparib 10 µM, 100% = cells with rucaparib alone
[6] = at 0.00122 µM, OCI-C5x cells, without rucaparib
[7] = at 0.00122 µM, OCI-P5x cells, with rucaparib 20 µM, 100% = cells with rucaparib alone
[8] = at 0.00122 µM, OCI-P5x cells, without rucaparib
[9] = at 0.00488 µM, OCI-C5x cells, with rucaparib 10 µM, 100% = cells with rucaparib alone
[10] = at 0.00488 µM, OCI-C5x cells, without rucaparib
[11] = at 0.00488 µM, OCI-P5x cells, with rucaparib 20 µM, 100% = cells with rucaparib alone
[12] = at 0.00488 µM, OCI-P5x cells, without rucaparib
[13] = at 0.0195 µM, OCI-C5x cells, with rucaparib 10 µM, 100% = cells with rucaparib alone
[14] = at 0.0195 µM, OCI-C5x cells, without rucaparib
[15] = at 0.0195 µM, OCI-P5x cells, with rucaparib 20 µM, 100% = cells with rucaparib alone
[16] = at 0.0195 µM, OCI-P5x cells, without rucaparib
[17] = at 0.0781 µM, OCI-C5x cells, with rucaparib 10 µM, 100% = cells with rucaparib alone
[18] = at 0.0781 µM, OCI-C5x cells, without rucaparib
[19] = at 0.0781 µM, OCI-P5x cells, with rucaparib 20 µM, 100% = cells with rucaparib alone
[20] = at 0.0781 µM, OCI-P5x cells, without rucaparib
[21] = at 0.313 µM, OCI-C5x cells, with rucaparib 10 µM, 100% = cells with rucaparib alone
[22] = at 0.313 µM, OCI-C5x cells, without rucaparib
[23] = at 0.313 µM, OCI-P5x cells, with rucaparib 20 µM, 100% = cells with rucaparib alone
[24] = at 0.313 µM, OCI-P5x cells, without rucaparib
[25] = at 1.25 µM, OCI-C5x cells, with rucaparib 10 µM, 100% = cells with rucaparib alone
[26] = at 1.25 µM, OCI-C5x cells, without rucaparib
[27] = at 1.25 µM, OCI-P5x cells, with rucaparib 20 µM, 100% = cells with rucaparib alone
[28] = at 1.25 µM, OCI-P5x cells, without rucaparib
[29] = at 5 µM, OCI-C5x cells, with rucaparib 10 µM, 100% = cells with rucaparib alone
[30] = at 5 µM, OCI-C5x cells, without rucaparib
[31] = at 5 µM, OCI-P5x cells, with rucaparib 20 µM, 100% = cells with rucaparib alone
[32] = at 5 µM, OCI-P5x cells, without rucaparib

Measured: viability

CN[C@@H](C)C(=O)N[C@H](C(=O)N1CCC[C@H]1C(=O)N[C@H](C(=O)NCCCCCCNC(=O)[C@@H](NC(=O)[C@@H]1CCCN1C(=O)[C@@H](NC(=O)[C@H](C)NC)C1CCCCC1)C(c1ccccc1)c1ccccc1)C(c1ccccc1)c1ccccc1)C1CCCCC1 (I: H-[NMeA][Chg]P[Dip] / II: H-[NMeA][Chg]P[Dip]; linker I:C-II:C via Hexamethylenediamine)
inactive: [1] 121% | [2] 115% | [5] 119% | [6] 106% | [9] 129% | [10] 111% | [13] 115% | [14] 108% | [17] 110% | [18] 112% | [21] 114% | [22] 116% | [26] 105% | [30] 120%
active: [3] 85.6% | [4] 93.2% | [7] 95.3% | [8] 94.9% | [11] 83.7% | [12] 94.7% | [15] 81.4% | [16] 99.5% | [19] 39.3% | [20] 85.3% | [23] 19.6% | [24] 54.1% | [25] 96.9% | [27] 13.6% | [28] 21.5% | [29] 89.4% | [31] 0.911% | [32] 7.49%

Nc1nc(F)nc2c1ncn2[C@H]1O[C@H](CO)[C@@H](O)[C@@H]1O
inactive: [1] 101% | [2] 120% | [3] 104% | [4] 108% | [5] 106% | [6] 117% | [7] 103% | [8] 107% | [9] 112% | [10] 120% | [11] 102% | [12] 112% | [13] 109% | [14] 116% | [16] 113% | [17] 106% | [18] 111% | [19] 110% | [20] 113% | [22] 112% | [24] 112% | [27] 110% | [28] 107% | [31] 106%
active: [15] 97.4% | [21] 89.3% | [23] 99% | [25] 80.7% | [26] 82.4% | [29] 79.6% | [30] 11.9% | [32] 38.5%

C[C@H](O[C@H]1OCCN(Cc2n[nH]c(=O)[nH]2)[C@H]1c1ccc(F)cc1)c1cc(C(F)(F)F)cc(C(F)(F)F)c1
inactive: [1] 106% | [2] 113% | [3] 100% | [4] 105% | [5] 111% | [6] 113% | [7] 109% | [8] 105% | [9] 122% | [10] 123% | [11] 110% | [12] 114% | [13] 108% | [14] 114% | [15] 115% | [16] 112% | [17] 117% | [18] 125% | [19] 117% | [20] 117% | [21] 116% | [22] 130% | [23] 112% | [24] 119% | [25] 120% | [26] 144% | [27] 117% | [28] 113% | [30] 147%
active: [29] 80.9% | [31] 36.6% | [32] 97.5%

CC#C[C@@]1(O)CC[C@H]2[C@@H]3CCC4=CC(=O)CCC4=C3[C@H](c3ccc(N(C)C)cc3)C[C@@]21C
active: [3] 88.4% | [4] 89.8% | [7] 88.8% | [8] 94.8% | [11] 93.3% | [12] 95% | [15] 86.7% | [16] 87.4% | [19] 84.5% | [20] 86.4% | [23] 83.6% | [24] 89.9% | [27] 87.2% | [28] 91% | [31] 72.1% | [32] 89.7%
inactive: [1] 124% | [2] 104% | [5] 112% | [6] 114% | [9] 122% | [10] 108% | [13] 118% | [14] 110% | [17] 122% | [18] 111% | [21] 113% | [22] 118% | [25] 121% | [26] 118% | [29] 162% | [30] 140%
